Measurements reported in PMC6212790, “How bacterial xenogeneic silencer rok distinguishes foreign from self DNA in its resident genome”.
Whole data set: some 33,000 sequences, median “e-score” near -0.037, cut for the highest 2% near 0.34. Shown is part of a subset that was picked to be rich in the highest values.

molecular target: T1, GST-Rok (full length) (Bacillus subtilis subsp. subtilis str. …, UniProt O34857 1-191); experiment: protein binding microarray; Rok is a gene silencer of Bacillus subtilis; high values mean tight binding; conditions: protein: recombinant; tags: GST (pTH5325, pDEST15-Magic modified); dsDNA, one strand shown
T1 sequence: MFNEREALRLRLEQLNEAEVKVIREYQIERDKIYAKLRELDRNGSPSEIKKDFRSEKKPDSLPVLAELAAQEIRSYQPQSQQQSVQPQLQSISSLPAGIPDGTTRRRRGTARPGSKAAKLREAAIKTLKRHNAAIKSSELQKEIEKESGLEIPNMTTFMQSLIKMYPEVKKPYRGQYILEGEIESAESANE
Method in brief: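 Every oligonucleotide joins a 25-mer constant primer to a 35-mer variable part drawn from a de Bruijn sequence of order 10, so each non-palindromic 8-mer appears at least 32 times and each palindromic 8-mer 16 times. The preference for every 8-mer is reported as a unitless, rank-based enrichment score (E-score). This score spans 0.5 for the most favored 8-mer to −0.5 for the most disfavored.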

Sequence | binding signal
AAGTACTA | 0.389 E-score
ATTGTACC | 0.239 E-score
ACGACCGC | 0.0315 E-score
CTCGCTAA | -0.0951 E-score
AAATTTAT | 0.351 E-score
CACGTATG | 0.0605 E-score
AAGTTGAG | -0.123 E-score
ATATATCC | 0.18 E-score
TAATTCCA | 0.213 E-score
AACTAGAG | 0.107 E-score
GAATCTAC | 0.425 E-score
GAATGGTA | 0.317 E-score
ATAAATAG | 0.322 E-score
AGTGAAAC | -0.00421 E-score
ACTTGTCT | -0.00713 E-score
GCTATCAC | 0.244 E-score
ACGGAGCG | -0.13 E-score
CTAATCGC | 0.18 E-score
GATCAATA | 0.157 E-score
CTTATACA | 0.283 E-score
ATCGTTTG | -0.0128 E-score
CAAATACC | 0.126 E-score
CGTAATAG | 0.318 E-score
CTAGGTCA | -0.0595 E-score
ATAATAAA | 0.297 E-score

Sequence | binding signal
ATACTGAA | 0.103 E-score
TAATGGTA | 0.387 E-score
CCGTACCG | -0.185 E-score
GTAGTTCA | 0.217 E-score
TAGTCTGA | 0.148 E-score
GCATGTAC | 0.0911 E-score
ACACTAGA | 0.197 E-score
CCACTGTC | -0.188 E-score
TCACAGAA | 0.0426 E-score
CCACTACA | 0.0814 E-score
TACGACCA | -0.0634 E-score
CCCATTGA | -0.11 E-score
CGGTAGTC | 0.173 E-score
AAGATGGT | 0.0131 E-score
GCATTTAA | 0.115 E-score
GGATTCAC | -0.0831 E-score
ATGTATAG | 0.244 E-score
CACAGTGA | 0.137 E-score
GGCTAAGA | 0.000408 E-score
AACATCAA | 0.0614 E-score
AAGCCAGC | -0.00201 E-score
GAAATACA | 0.184 E-score
ACGGTAGT | 0.373 E-score
AGCGAGCA | -0.18 E-score
CTAATTTA | 0.286 E-score

Sequence | binding signal
ACTTTCTC | 0.0817 E-score
AAGAAGAG | -0.106 E-score
CCAATCTA | 0.283 E-score
CTACATTA | 0.355 E-score
AGGTCTGG | -0.0443 E-score
TATGTAGA | 0.292 E-score
GTAATACA | 0.247 E-score
GGTCTACA | 0.0329 E-score
ACGGTAAA | 0.349 E-score
CACAACCG | 0.019 E-score
ACCCGCAG | -0.2 E-score
AGTAATAA | 0.197 E-score
CTTATAAA | 0.0863 E-score
CACAGTAG | 0.0684 E-score
TCGGTGAA | -0.0505 E-score
TACCATAA | 0.336 E-score
GGTGTGTA | 0.271 E-score
AAAATACG | 0.303 E-score
CTACTATA | 0.399 E-score
CATAGGGA | -0.158 E-score
ATCGTTTA | -0.0103 E-score
AGTACGTA | 0.332 E-score
GTGATTCA | -0.0295 E-score
ACTCTCCA | -0.0297 E-score
CCTAGCGA | -0.111 E-score

Sequence | binding signal
GATAGCGA | 0.106 E-score
TGTAGACA | 0.159 E-score
ATAGAAGC | 0.307 E-score
CGTTTTAA | 0.191 E-score
AACTAGGC | 0.118 E-score
ATGTAGAC | 0.257 E-score
CCTGGCGA | -0.199 E-score
AACCTATA | 0.239 E-score
GAACTAGC | 0.176 E-score
ATACATAA | 0.316 E-score
GGGTTGCA | -0.161 E-score
CTAGTAGA | 0.404 E-score
TTATTGAA | -0.0458 E-score
AGCGGGGA | -0.076 E-score
TTATACAA | 0.294 E-score
AGTACTAA | 0.357 E-score
CTTGCGGC | -0.19 E-score
ATAATATA | 0.453 E-score
CTCTAACC | -0.055 E-score
ACTAGTAT | 0.422 E-score
CCGTAGAA | 0.32 E-score
GATCTCAA | -0.162 E-score
GCTACGTA | 0.298 E-score
ATCTAGCA | 0.339 E-score
ATATAGGA | 0.195 E-score

Sequence | binding signal
AAATATAA | 0.253 E-score
AAGCAAGG | -0.19 E-score
ACTGATAT | 0.242 E-score
AAAGTCGC | 0.0343 E-score
ACATTAAT | 0.245 E-score
GGTATAAC | 0.313 E-score
CAGTATAA | 0.312 E-score
CACTAGAA | 0.224 E-score
GGGAATGA | -0.0881 E-score
AGTATACT | 0.338 E-score
GACCCAGA | -0.174 E-score
ATTCTACA | 0.42 E-score
TAAATCTA | 0.308 E-score
GCCGCTCA | -0.181 E-score
GTATTATA | 0.35 E-score
AACCTCAT | -0.155 E-score
CAGTACGA | -0.048 E-score
ACTATCAA | 0.337 E-score
ATGATAGG | 0.0932 E-score
GCATATGC | 0.129 E-score
AATTTACT | 0.384 E-score
CACATCGC | -0.127 E-score
TAGTACTA | 0.44 E-score
CTAGTTAA | 0.349 E-score
TATAAATA | 0.397 E-score

Sequence | binding signal
ACTATAGA | 0.174 E-score
ACTATCTA | 0.397 E-score
TACTATCA | 0.35 E-score
ATAATAAC | 0.312 E-score
TACCAAAA | 0.165 E-score
TCTTTCCA | -0.0837 E-score
GATATCTA | 0.4 E-score
CGTTACAA | 0.151 E-score
GAATTCCA | 0.0902 E-score
ATTCTAGC | 0.257 E-score
GGAAAATA | 0.37 E-score
GAGCTGCA | -0.0813 E-score
GCAGGGAA | -0.158 E-score
ATTCGAAG | 0.09 E-score
AATACAAA | 0.206 E-score
CATCTTAG | 0.118 E-score
AATGACAA | 0.16 E-score
ACAAGACG | -0.0878 E-score
AAGTAACT | 0.225 E-score
GTTATAGA | 0.11 E-score
CATAGATA | 0.3 E-score
AATGTATA | 0.388 E-score
ACAAGAAA | -0.0731 E-score
GCAAGTAA | -0.0735 E-score
ATCTACTG | 0.382 E-score

Sequence | binding signal
ATTATCTC | -0.0512 E-score
AATTTATA | 0.435 E-score
GGTAACTA | 0.305 E-score
CATGTACA | 0.317 E-score
AATTTTAT | 0.273 E-score
GGTAGAGA | 0.0752 E-score
GGTAAAAA | 0.349 E-score
ATTCTATA | 0.247 E-score
AATACTCT | 0.11 E-score
GGCTATCA | -0.0678 E-score
GGAGTAAA | -0.112 E-score
GGATACTA | 0.211 E-score
AATACTAA | 0.37 E-score
ACCGGTGG | -0.196 E-score
ATCTACTC | 0.251 E-score
ACCATCTC | -0.0707 E-score
AACTACGT | 0.306 E-score
CTAGCTAC | 0.198 E-score
GATGGGAA | -0.056 E-score
ATTTACAA | 0.368 E-score
AGGTTAAT | 0.137 E-score
CACAAATA | 0.35 E-score
